Results filed as inconclusive are left out. Active and inactive are the calls of the source. Unless noted, no stated cut-off is given here; in the data, active means fluorescence slope change above about 50%; inconclusive means mostly about 31% to 49%; inactive means weaker than that.
Key:
[1] = target: ATP-dependent translocase ABCB1 (Homo sapiens) (UniProt P08183); experiment: MDR1 (ABCB1) efflux transporter inhibition, cell-based (AID 377); conditions: MDR1-expressing cells, fluorescent substrate accumulation slope; stronger effect = higher value; concentration not given here
ATP-dependent translocase ABCB1 (Homo sapiens), sequence (P08183 whole entry, looked up): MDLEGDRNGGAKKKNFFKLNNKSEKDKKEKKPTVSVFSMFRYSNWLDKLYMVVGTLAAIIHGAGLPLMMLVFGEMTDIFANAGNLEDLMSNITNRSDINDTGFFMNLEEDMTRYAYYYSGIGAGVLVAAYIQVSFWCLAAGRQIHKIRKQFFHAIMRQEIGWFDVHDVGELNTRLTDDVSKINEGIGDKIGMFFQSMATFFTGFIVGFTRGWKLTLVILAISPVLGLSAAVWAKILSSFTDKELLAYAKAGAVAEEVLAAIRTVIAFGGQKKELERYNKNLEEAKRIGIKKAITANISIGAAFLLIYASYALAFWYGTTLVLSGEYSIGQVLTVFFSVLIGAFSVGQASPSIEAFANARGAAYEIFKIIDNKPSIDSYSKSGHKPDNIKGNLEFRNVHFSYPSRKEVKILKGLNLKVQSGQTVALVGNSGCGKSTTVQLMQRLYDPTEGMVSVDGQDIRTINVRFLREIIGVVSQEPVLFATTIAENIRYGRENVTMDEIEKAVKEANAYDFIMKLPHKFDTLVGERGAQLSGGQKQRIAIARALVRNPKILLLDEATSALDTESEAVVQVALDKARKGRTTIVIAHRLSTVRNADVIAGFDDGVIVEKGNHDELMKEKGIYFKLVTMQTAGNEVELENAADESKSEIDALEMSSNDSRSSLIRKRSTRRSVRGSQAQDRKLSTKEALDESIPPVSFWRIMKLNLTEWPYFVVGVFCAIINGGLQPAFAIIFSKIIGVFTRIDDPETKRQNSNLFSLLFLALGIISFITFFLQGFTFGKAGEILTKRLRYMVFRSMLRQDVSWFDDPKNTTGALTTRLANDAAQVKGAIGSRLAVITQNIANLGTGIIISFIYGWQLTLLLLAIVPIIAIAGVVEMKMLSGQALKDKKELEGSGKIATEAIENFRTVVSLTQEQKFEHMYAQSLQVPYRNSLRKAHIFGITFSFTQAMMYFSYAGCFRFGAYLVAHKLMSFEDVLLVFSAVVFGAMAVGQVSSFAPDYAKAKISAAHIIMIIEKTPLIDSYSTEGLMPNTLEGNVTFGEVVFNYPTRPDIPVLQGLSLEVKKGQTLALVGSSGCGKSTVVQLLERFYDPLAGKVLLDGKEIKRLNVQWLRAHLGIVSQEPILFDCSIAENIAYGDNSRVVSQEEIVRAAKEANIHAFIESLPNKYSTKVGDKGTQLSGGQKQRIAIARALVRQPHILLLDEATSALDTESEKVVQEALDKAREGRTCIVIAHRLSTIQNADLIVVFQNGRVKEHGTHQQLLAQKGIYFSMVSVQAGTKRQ

[2] = hESC survival regulators, cell-based (AID 493140; call rule not given here;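 further: cells exposed to compounds for four days before counting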); conditions: human embryonic stem cell survival screen; stronger effect = higher value
[3] = liver-stage malaria parasite growth inhibition, primary screen, cell-based, HepG2, luciferase luminescence, HepG2 viability (AID 624349; in the data active means parasite load remaining mostly below about 12%, no sharp cut-off; inactive means mostly above about 10%;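 further: 100% = mean of DMSO negative control wells on the same plate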); conditions: P. berghei liver stage in HepG2, luciferase luminescence, concentration not given here; parasite load remaining: stronger effect = lower value; viability: measured here: HepG2 viability without parasites

| SMILES | fluorescence slope change [1] | survival [2] | parasite load remaining [3] | viability [3] [%] |
| --- | --- | --- | --- | --- |
| CC[C@H]1OC(=O)[C@H](C)[C@@H](OC2CC(C)(OC)C(O)C(C)O2)[C@H](C)[C@@H](OC2OC(C)CC(N(C)C)C2O)[C@](C)(O)C[C@@H](C)/C(=N\OCOCCOC)[C@H](C)[C@@H](O)[C@]1(C)O (some centres undefined) | 66.5% (active) | 6.25 (inactive) | – | – |
| COc1ccc(CC(N)C(=O)N[C@@H]2C(O)[C@H](n3cnc4c(N(C)C)ncnc43)O[C@@H]2CO)cc1 (some centres undefined) | 10.7% (inactive) | 0.083 (inactive) | 13.2% (inactive) | 14.9 |
| O=C(O)c1cc2ccccc2c(Cc2cc3ccccc3c(C(=O)O)c2O)c1O (tested in a mixture with another compound) | 14.8% (inactive) | 7.75 (inactive) | 58.5% (inactive) | 76.8 |
| CO[C@@H]1[C@@H](OC2OC(C)C(OC3CC(C)(O)C(OC(=O)CC(C)C)C(C)O3)C(N(C)C)C2O)[C@@H](CC=O)C[C@@H](C)[C@@H](O)/C=C/C=C/C[C@@H](C)OC(=O)C[C@H]1OC(C)=O (some centres undefined) | 127% (active) | 16.8 (inactive) | 90.7% (inactive) | 92.1 |
| C=C1C(=O)O[C@H]2C1CC/C(C)=C/CC[C@@]1(C)O[C@H]21 (some centres undefined) | 20.5% (inactive) | – | – | – |
| CC[C@H]1OC(=O)[C@H](C)[C@@H](OC2CC(C)(OC)C(O)C(C)O2)[C@H](C)[C@@H](OC2OC(C)CC(N(C)C)C2O)[C@@H](C)C[C@](C)(O)[C@@H]2N[C@H](COCCOC)O[C@H]([C@H]2C)[C@]1(C)O (some centres undefined) | 59.6% (active) | – | – | – |
| CC1CCC2(OC1)O[C@H]1C[C@H]3[C@@H]4CC[C@H]5C[C@@H](O)CC[C@]5(C)[C@H]4CC(=O)[C@]3(C)[C@H]1[C@@H]2C (some centres undefined) | 74.2% (active) | 3.25 (inactive) | – | – |
| CC1O[C@H](O[C@]2(O[C@H]3CC[C@@]4(C)C(=CC[C@H]5[C@@H]6C[C@H]7[C@H]([C@H](C)[C@H]8CC[C@H](C)CN87)[C@@]6(C)CC[C@@H]54)C3)C[C@@H](O[C@@H]3OC(CO)[C@@H](O)[C@@H](O)C3O)[C@@H](O)C(CO)O2)C(O)[C@@H](O)[C@H]1O (some centres undefined) | 75.1% (active) | 4.89 (inactive) | 74.2% (inactive) | 82 |
| CC[N+]1(C)C2CCC1CC(OC(=O)[C@H]1CCC(C(=O)OC3CC4CCC(C3)[N+]4(C)CC)(c3ccccc3)c3ccccc31)C2 (some centres undefined) | 92.7% (active) | 4.5 (inactive) | – | – |
| COc1ccc([C@@H]2CC(=O)c3c(O)cc(O[C@@H]4OC(CO[C@@H]5OC(C)[C@H](O)[C@H](O)C5O)[C@@H](O)[C@@H](O)C4O)cc3O2)cc1O (some centres undefined) | 9.9% (inactive) | 9.92 (inactive) | 71.5% (inactive) | 80.9 |
| NCC1OC(OC2C(N)CC(N)C(O)C2O[C@@H]2O[C@H](CO)[C@H](O)C2O)C(N)C(O)C1O (some centres undefined) | 50.5% (active) | 0.167 (inactive) | – | – |
| CCC(C(=O)C(C)C(O)C(C)CCc1ccc(C)c(O)c1C(=O)O)[C@H]1O[C@](CC)([C@H]2CCC(O)(CC)[C@H](C)O2)C[C@@H]1C (some centres undefined) | 130% (active) | – | – | – |
| CC1(C)S[C@@H]2[C@H](NC(=O)C(NC(=O)N3CCNC3=O)c3ccccc3)C(=O)N2[C@H]1C(=O)O (some centres undefined) | 25.1% (inactive) | – | – | – |
| CCCC(=O)Nc1ncnc2c1ncn2[C@@H]1O[C@@H]2COP(=O)(O)O[C@@H]2C1OC(=O)CCC (some centres undefined) | 80% (active) | 3.33 (inactive) | – | – |
| CCC(=O)OC1C(C)OC(OC2C(C)OC(O[C@H]3[C@@H](CC=O)C[C@@H](C)[C@@H](O)/C=C/C=C/C[C@@H](C)OC(=O)C[C@@H](OC(=O)CC)[C@@H]3OC)C(O)C2N(C)C)CC1(C)O (some centres undefined) | 72% (active) | 16.6 (inactive) | 77.4% (inactive) | 89 |
| c1ccc2c3c([nH]c2c1)C1C2CCC(C4CCCNC42)N1CC3 (centres undefined) | 15.6% (inactive) | 1.58 (inactive) | – | – |
| CCOc1ccc2ccccc2c1C(=O)NC1C(=O)N2C1SC(C)(C)C2C(=O)O (centres undefined) | 71.1% (active) | – | – | – |
| CC[C@H](C)[C@H]1O[C@]2(CC[C@@H]1C)C[C@@H]1C[C@@H](C/C=C(\C)C(O[C@H]3C[C@H](OC)[C@@H](O[C@H]4C[C@H](OC)[C@@H](O)[C@H](C)O4)[C@H](C)O3)[C@@H](C)/C=C/C=C3\CO[C@@H]4[C@H](O)C(C)=C[C@@H](C(=O)O1)[C@]34O)O2 (some centres undefined) | 136% (active) | 17.6 (inactive) | 93.7% (inactive) | 89.6 |
| NCC1OC(OC2C(N)CC(N)C(OC3OC(CO)C(O)C(N)C3O)C2O)C(N)CC1O (centres undefined) | -2% (inactive) | 1.08 (inactive) | 57.1% (inactive) | 77.2 |
| C[C@@H]1C(=O)O[C@H]2CC34[C@H]5C[C@@H](C(C)(C)C)C36[C@@H](OC(=O)[C@@H]6O)OC4(C(=O)O5)[C@]21O (some centres undefined) | 57.6% (active) | 10.1 (inactive) | 79.2% (inactive) | 79.7 |
| C=C1CC23CC4C5[C@@]6(C)C[C@H](OC(=O)c7ccccc7)[C@@H](OC(C)=O)[C@@]57C2[C@H](OC(C)=O)[C@@H]1[C@H](O)[C@H]3[C@H]7N4C6 | 12.6% (inactive) | 4.92 (inactive) | – | – |
| O=C(Nc1ccc(-c2cn[nH]c2)cc1)C1COc2ccccc2O1 (centres undefined) | – | – | 48.6% (inactive) | 62.7 |
| O=C(O)Cc1c2ccccc2n2c1[nH]c(=O)c1ccccc12 | – | – | 35.1% (inactive) | 170 |
| O=C1C(C2=C3C(=Nc4ccccc43)/C(=C\c3ccc(O)cc3)C2=O)=C2C(=Nc3ccccc32)/C1=C\c1ccc(O)cc1 | – | – | 52% (inactive) | 71.2 |
| COc1cc2nccc(Oc3ccc(NC(=S)NC(=O)c4ccccc4C)cc3)c2cc1OC | – | – | 22.3% (inactive) | 80.3 |
| O=C1NC(=O)c2c1c(-c1ccccc1Cl)cc1[nH]c3ccc(O)cc3c21 | – | – | 32.6% (inactive) | 81 |
| CC(=O)c1ccc(N2CCOCC2)cc1O | – | – | 38.3% (inactive) | 110 |
| Nc1n[nH]c(N)c1N=Nc1ccc(O)cc1 | – | – | 23.7% (inactive) | 93.1 |

Source: PubChem BioAssay
